# Measured values: PubChem BioAssay (NCI)
# This is part of a sample that, as a whole, favours compounds with a hit. Of some 83,000 tested, about 20% had one in any assay.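 The test compound was applied at a single concentration to cells in 96-well plates for 48 hours, and percent growth was recorded.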 Values without a mark were called inactive. Calls of active or inactive are those of the source. The calls were made as follows: active = growth percent below 10; inactive = the rest.
# Key:
# Assay in all cases: NCI-60 one-dose screen, 48 h (100 = growth as untreated, 0 = no growth, -100 = all killed)
# MDA-MB-468 breast = conditions: 10 µM unless noted
# NCI-H226 lung = conditions: 10 µM
# NCI-H322M lung = conditions: 10 µM
# HOP-62 NSCLC = conditions: 10 µM
# NCI-H460 lung = conditions: 10 µM
# NCI-H522 lung = conditions: 10 µM
# A549/ATCC NSCLC = conditions: 10 µM
# COLO 205 colon = conditions: 10 µM
# DU-145 prostate = conditions: 10 µM
# K-562 leukemia = conditions: 10 µM
# SF-268 CNS = conditions: 10 µM
# SF-295 CNS = conditions: 10 µM
# SF-539 CNS = conditions: 10 µM
# HT29 colon = conditions: 10 µM
# SNB-19 CNS = conditions: 10 µM
# PC-3 prostate = conditions: 10 µM
# MOLT-4 leukemia = conditions: 10 µM
# SR leukemia = conditions: 10 µM
# RPMI-8226 leukemia = conditions: 10 µM
# SK-OV-3 ovarian = conditions: 10 µM
Structure (SMILES),growth (MDA-MB-468 breast),growth (NCI-H226 lung),growth (NCI-H322M lung),growth (HOP-62 NSCLC),growth (NCI-H460 lung),growth (NCI-H522 lung),growth (A549/ATCC NSCLC),growth (COLO 205 colon),growth (DU-145 prostate),growth (K-562 leukemia),growth (SF-268 CNS),growth (SF-295 CNS),growth (SF-539 CNS),growth (HT29 colon),growth (SNB-19 CNS),growth (PC-3 prostate),growth (MOLT-4 leukemia),growth (SR leukemia),growth (RPMI-8226 leukemia),growth (SK-OV-3 ovarian)
O=C(Nc1ccccc1O)c1ccc(Oc2cccc(C(=O)Nc3ccccc3O)c2)cc1,-27.2% (active),–,–,–,–,–,–,–,–,–,–,–,–,–,–,–,–,–,–,–
Cc1ccc2sc3c(c2c1)Oc1nc[nH]c(=O)c1C3c1cccc(F)c1 (stereo not given),78%,80.6%,96.7%,98.6%,102%,82.8%,98.7%,105%,105%,81.7%,104%,109%,99.6%,103%,92.6%,85.7%,97%,96.3%,88.7%,93.5%
Cc1ccc(COc2ccc(NC(=O)Nc3ccc(Cl)c(C(F)(F)F)c3)cc2)cc1,-14.4% (active),75.7%,77.4%,97.9%,59.5%,44.9%,64.7%,76.8%,81.5%,66.7%,86.2%,67.7%,78.7%,80.6%,75.8%,38.4%,73.5%,55%,39.5%,97.1%
COc1ccc(C2OC[C@@]3(C)C4CC[C@]5(C)C(CC=C6C7CC(C)(C)CC[C@]7(C(=O)O)CC[C@]65C)[C@@]4(C)C[C@@H](O)[C@@H]3O2)cc1 (stereo not given in full),75.9%,84.5%,83.5%,95.5%,69.1%,57.1%,39%,78.8%,76.3%,44%,88.8%,94.3%,95.7%,70.8%,90.9%,49.2%,47.2%,54.7%,40.3%,132%
O=C(Nc1ccccc1O)c1ccc(CNC(=O)c2sccc2Nc2ccnc(C(F)(F)F)c2)cc1,14.8%,–,–,–,–,–,–,–,–,–,–,–,–,–,–,–,–,–,–,–
COc1ccc(Cc2nn(CC(=O)N/N=C/c3ccc([N+](=O)[O-])cc3)c(=O)c3c(C)noc23)cc1,53.1%,70.6%,78.6%,39.6%,16.6%,76.1%,22.5%,82.9%,88.4%,88.4%,77.7%,92.7%,34%,96.2%,59.6%,69.8%,90.2%,93.2%,81.5%,103%
COc1cccc(O)c1/C=C1\SCc2cc3c(OC)cccc3[o+]c21,112%,98.2%,103%,105%,127%,102%,108%,140%,114%,106%,103%,99%,98%,113%,101%,97.9%,112%,98%,107%,118%
CC1(C)CC(=O)C2=C(C1)N(Cc1ccc(C(=O)O)cc1)C1=C(C(=O)CC(C)(C)C1)C2c1ccc(Cl)cc1,103%,108%,93.7%,101%,104%,84.9%,99.3%,121%,113%,103%,106%,99.4%,110%,112%,112%,109%,92.9%,99.6%,113%,101%
O=C(CC(=O)Nc1ccc(Oc2ncnc3scc(Nc4n[nH]c(=S)s4)c23)cc1)Nc1ccc(Br)cc1,120%,94.4%,106%,99.8%,107%,89.6%,101%,107%,107%,76.4%,98.7%,112%,104%,112%,99.9%,99.9%,85.3%,87%,110%,98.4%
COc1cc2oc(-c3cccc(C(=O)Nc4ccc(Cl)cc4)c3)cc(=O)c2c(OCCN)c1OC,-73.4% (active),-76.6% (active),-93.7% (active),-62.7% (active),-87.2% (active),-87.1% (active),-58.3% (active),-75.8% (active),-99% (active),-43.9% (active),-76.8% (active),-81.4% (active),-83.2% (active),-91.2% (active),-78.7% (active),-87.3% (active),-59.2% (active),-48.6% (active),-64.2% (active),-84.6% (active)
O=C(O)c1cn(C2CC2)c2cc(N3CCN(S(=O)(=O)c4ccc(Cl)c(Cl)c4)CC3)c(F)cc2c1=O,-10.6% (active),–,–,–,–,–,–,–,–,–,–,–,–,–,–,–,–,–,–,–
COC(=O)CC[C@@H]1O[C@@H](c2cccc(C(F)(F)F)c2)[C@@H](O)[C@H]1O,89%,–,–,–,–,–,–,–,–,–,–,–,–,–,–,–,–,–,–,–
O=C(CSc1nc2ccccc2c(=O)n1-c1ccc(Cl)cc1)Nc1ccc(-c2nc3ccccc3[nH]2)cc1,-41.7% (active),30.1%,37.5%,5.56% (active),-12.6% (active),15.9%,-16.8% (active),-12% (active),-8.05% (active),2.71% (active),-33.3% (active),-7.28% (active),-29.4% (active),-38.9% (active),18.3%,-54.2% (active),-7.88% (active),-15.2% (active),22.4%,94.2%
COc1ccc(-n2c(SCC(=O)NNS(=O)(=O)c3ccccc3)nc3ccc(Cl)cc3c2=O)cc1,102%,91%,98.1%,96.6%,115%,86.5%,106%,120%,113%,99.5%,102%,102%,97.6%,114%,98.6%,88.4%,93.4%,78.9%,99%,66.1%
CCOC(=O)C1=C(CCl)NC(=O)NC1c1ccc2c(c1)OCO2 (stereo not given),-1.1% (active),–,–,–,–,–,–,–,–,–,–,–,–,–,–,–,–,–,–,–
COc1ccc(NCc2cn(-c3ccc(C(=O)O)cc3)nc2-c2ccc(F)cc2)cc1C(F)(F)F,65.1%,66.3%,62%,66.3%,37.2%,40.2%,35.8%,71.2%,69.3%,41.3%,53.8%,29.6%,53.9%,51%,39.3%,36.3%,40.7%,50.7%,37.6%,112%
O=C(Nc1ccc(Oc2ncnc3scc(Nc4n[nH]c(=S)s4)c23)cc1)C1(C(=O)Nc2cccc(C(F)(F)F)c2)CC1,-10.1% (active),72.2%,101%,92.8%,81.9%,94.1%,92.5%,101%,106%,102%,102%,108%,96.1%,112%,99.6%,103%,106%,85%,110%,93.7%
C#C[C@]1(O)CC[C@H]2[C@@H]3CC=C4c5sc(Nc6ccc(N(C)C)cc6)nc5CC[C@]4(C)[C@H]3CC[C@@]21C,-56.3% (active),-43.2% (active),42.5%,10.7%,7.37% (active),-57.1% (active),20.5%,-28.6% (active),-8.05% (active),4% (active),11.7%,-58.7% (active),-75.7% (active),-53.5% (active),18.1%,5.44% (active),-6.03% (active),9.05% (active),-42% (active),-39.5% (active)
Fc1ccc(/C=C/c2nc3ccccc3n3c(-c4ccc(Cl)cc4)nnc23)cc1,-2.32% (active),77.4%,89.6%,107%,59.6%,-81.7% (active),82%,67.8%,68%,10%,78%,128%,85.5%,59.5%,86.2%,72.5%,2.97% (active),-3.04% (active),53.5%,104%
